Assay results reported in PubChem BioAssay (NCATS).
Records with an inconclusive call do not appear. Calls of active or inactive are those of the source. Unless noted, calls follow the shape of the dose curve; as a rule, active = well fitted curve in the direction sought with a large enough effect; inconclusive = small, poorly fitted or top-dose-only effect, or another doubt; inactive = no such curve, though single readings can be large; an effect the other way counts as inactive or inconclusive.

How the values were obtained:
[1] = biological target: D(1A) dopamine receptor (Homo sapiens) (UniProt P21728); test: HTS Assay for Allosteric Agonists of the Human D1 Dopamine Receptor: Primary Screen for Agonists (AID 488981); also: 0% is about no effect
D(1A) dopamine receptor (Homo sapiens), sequence (P21728 whole entry, looked up): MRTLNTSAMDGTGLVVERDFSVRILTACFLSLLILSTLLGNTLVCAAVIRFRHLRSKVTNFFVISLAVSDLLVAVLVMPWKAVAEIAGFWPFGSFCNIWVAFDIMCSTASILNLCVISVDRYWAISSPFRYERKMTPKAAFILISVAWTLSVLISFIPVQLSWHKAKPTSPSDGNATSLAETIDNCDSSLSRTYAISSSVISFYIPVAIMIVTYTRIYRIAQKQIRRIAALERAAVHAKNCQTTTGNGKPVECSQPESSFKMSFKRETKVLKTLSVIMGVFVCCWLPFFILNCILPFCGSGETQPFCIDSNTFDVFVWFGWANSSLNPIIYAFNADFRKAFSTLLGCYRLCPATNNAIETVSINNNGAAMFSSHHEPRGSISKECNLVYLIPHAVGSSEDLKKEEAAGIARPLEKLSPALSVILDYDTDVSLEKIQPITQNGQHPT
Outline: (§1)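 Calcium flux in an inducible, force-coupled HEK293 Trex D1 line (overnight at 30 C): agonist mode is the 180 s kinetic read after compound; potentiator mode is the following 180 s read after dopamine at EC20.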

[2] = biological target: D(1A) dopamine receptor (Homo sapiens) (UniProt P21728); test: HTS Assay for Allosteric Agonists of the Human D1 Dopamine Receptor: Primary Screen for Potentiators (AID 488982); also: 0% is about no effect
Outline: as §1

[3] = biological target: D(1A) dopamine receptor (Homo sapiens) (UniProt P21728); test: HTS Assay for Allosteric Agonists of the Human D1 Dopamine Receptor: Primary Screen for Antagonists (AID 488983);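 also: calcium flux response to an EC80 dopamine challenge measured with no-wash dye; nearly all actives have a fitted effect of over 65% in size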; also: potency is read from the fitted curve at half-maximal effect
Outline: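 Calcium flux readout, no-wash dye, inducible HEK293 T-REx D1 line (force-coupled). Compound added after 10 s baseline, 180 s kinetic read; then dopamine at EC80, further 180 s read.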

[4] = Validation screen for small molecules that induce genotoxicity in human embryonic kidney (HEK293T) cells expressing luciferase-tagged ELG1 (AID 493106); also: 0% is about no effect
Outline: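 qHTS format; 2,000 HEK293T ELG1-luc cells/well; 23 nL compound via pin tool; 16 hr, 37 °C/5% CO2; ONE-Glo, 30 min RT; luminescence read.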

[5] = biological target: ATPase family AAA domain-containing protein 5 (Homo sapiens) (UniProt Q96QE3); test: Validation screen for small molecules that inhibit ELG1-dependent DNA repair in human embryonic kidney (HEK293T) cells expressing luciferase-tagged ELG1 (AID 493107);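 also: cells co-treated with the DNA-damaging agent 5-fluorouridine alongside compound; series mostly up to about 46 µM; % is scaled to controls: 0 for no effect and ±100 for the full control effect; inhibitors lower the ELG1-luciferase luminescence signal; nearly all actives have a fitted effect of over 70% in size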
ATPase family AAA domain-containing protein 5 (Homo sapiens), sequence (Q96QE3 whole entry, looked up, the tested form may be a part): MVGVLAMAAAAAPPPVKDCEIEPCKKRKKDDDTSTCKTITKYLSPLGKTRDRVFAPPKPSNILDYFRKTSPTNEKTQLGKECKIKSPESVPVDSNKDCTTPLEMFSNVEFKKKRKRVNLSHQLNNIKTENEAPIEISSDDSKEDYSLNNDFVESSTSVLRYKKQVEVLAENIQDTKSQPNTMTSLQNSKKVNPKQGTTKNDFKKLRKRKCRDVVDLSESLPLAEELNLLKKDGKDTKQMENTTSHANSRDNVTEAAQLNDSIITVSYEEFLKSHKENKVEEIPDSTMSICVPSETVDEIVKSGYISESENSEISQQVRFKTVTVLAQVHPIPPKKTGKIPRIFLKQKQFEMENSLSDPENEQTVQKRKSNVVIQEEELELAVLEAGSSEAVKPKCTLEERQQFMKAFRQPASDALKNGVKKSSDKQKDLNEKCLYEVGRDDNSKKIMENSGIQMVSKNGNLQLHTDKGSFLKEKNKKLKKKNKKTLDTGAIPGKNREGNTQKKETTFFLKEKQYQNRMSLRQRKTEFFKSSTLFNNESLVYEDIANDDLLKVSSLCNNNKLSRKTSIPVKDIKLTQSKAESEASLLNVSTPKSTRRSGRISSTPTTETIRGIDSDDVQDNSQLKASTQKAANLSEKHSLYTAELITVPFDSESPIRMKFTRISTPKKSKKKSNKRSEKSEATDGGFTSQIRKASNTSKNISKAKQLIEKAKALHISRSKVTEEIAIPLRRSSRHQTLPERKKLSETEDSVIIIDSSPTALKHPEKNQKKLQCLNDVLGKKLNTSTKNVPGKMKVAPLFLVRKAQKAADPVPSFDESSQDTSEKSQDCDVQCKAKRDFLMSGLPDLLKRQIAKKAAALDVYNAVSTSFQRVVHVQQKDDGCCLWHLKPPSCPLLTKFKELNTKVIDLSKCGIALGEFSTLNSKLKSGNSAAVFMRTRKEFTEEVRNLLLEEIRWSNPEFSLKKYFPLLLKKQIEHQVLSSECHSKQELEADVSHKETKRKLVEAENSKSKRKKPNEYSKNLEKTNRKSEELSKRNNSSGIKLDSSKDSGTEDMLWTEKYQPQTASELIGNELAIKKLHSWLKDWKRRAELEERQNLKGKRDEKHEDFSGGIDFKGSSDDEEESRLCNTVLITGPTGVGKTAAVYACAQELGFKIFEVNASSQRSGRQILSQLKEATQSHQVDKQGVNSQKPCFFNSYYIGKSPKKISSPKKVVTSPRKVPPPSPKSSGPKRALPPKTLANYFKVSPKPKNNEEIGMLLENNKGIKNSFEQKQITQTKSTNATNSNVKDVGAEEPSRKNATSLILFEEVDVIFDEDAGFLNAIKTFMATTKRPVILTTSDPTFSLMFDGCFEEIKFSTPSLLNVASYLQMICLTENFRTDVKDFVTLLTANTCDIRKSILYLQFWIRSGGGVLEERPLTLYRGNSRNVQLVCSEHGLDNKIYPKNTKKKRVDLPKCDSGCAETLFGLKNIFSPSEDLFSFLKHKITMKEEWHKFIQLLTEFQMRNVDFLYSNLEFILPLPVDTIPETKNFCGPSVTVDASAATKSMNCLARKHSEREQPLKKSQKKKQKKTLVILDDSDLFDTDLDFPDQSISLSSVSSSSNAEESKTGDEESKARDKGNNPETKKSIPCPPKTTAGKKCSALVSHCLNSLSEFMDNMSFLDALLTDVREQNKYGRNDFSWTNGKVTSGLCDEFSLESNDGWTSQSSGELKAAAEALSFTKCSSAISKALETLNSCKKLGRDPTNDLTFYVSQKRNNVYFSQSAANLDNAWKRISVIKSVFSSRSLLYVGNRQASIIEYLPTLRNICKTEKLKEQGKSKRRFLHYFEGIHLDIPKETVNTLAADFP
Outline: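 ELG1-luciferase HEK293T reporter; 5-fluorouridine + compound/DMSO, 16 hr, 37 °C, 5% CO2; ONE-Glo 30 min RT; luminescence read, qHTS format.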

[6] = Nrf2 qHTS screen for inhibitors: Validation (AID 493153; active = well fitted inhibition curve with a large enough effect in the main read-out, with a control signal flat, not every such curve was filed as active); conditions: Potency: luciferase luminescence; viability change: measured here: cytotoxicity max response
Outline: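 Concentration-response test in A549 ARE_Fluc reporter cells (5% FBS OPTI-MEM), compound exposure 18-24 h at 37°C, 5% CO2. Cell viability measured first by CellTiter-Fluor fluorescence; ARE-driven luciferase luminescence then measured as Nrf2 activity.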

[7] = biological target: Galactokinase (Homo sapiens) (UniProt P51570); test: qHTS Validation Assay for Inhibitors of Human Galactokinase (GALK) (AID 493189); also: 0% is about no effect
Galactokinase (Homo sapiens), sequence (P51570 whole entry, looked up): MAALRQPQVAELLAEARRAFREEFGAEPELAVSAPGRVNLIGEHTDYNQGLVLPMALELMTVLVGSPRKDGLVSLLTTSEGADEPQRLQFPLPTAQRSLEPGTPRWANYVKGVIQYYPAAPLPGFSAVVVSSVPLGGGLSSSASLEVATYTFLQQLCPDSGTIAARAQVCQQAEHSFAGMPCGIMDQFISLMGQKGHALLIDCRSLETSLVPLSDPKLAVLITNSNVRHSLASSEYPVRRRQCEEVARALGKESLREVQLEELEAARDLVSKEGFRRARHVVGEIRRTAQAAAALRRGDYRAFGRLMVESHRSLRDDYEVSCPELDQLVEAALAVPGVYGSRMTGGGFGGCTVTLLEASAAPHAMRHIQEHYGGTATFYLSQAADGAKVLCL
Outline: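 Luminescence from leftover ATP (Kinase-Glo Plus, 10 min) served as read-out after a 1 h room-temperature reaction of 5 nM GALK, 100 uM galactose and 35 uM ATP at pH8.0.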

[8] = Validation screen for small molecules that induce DNA re-replication in SW480 colon adenocarcinoma cells (AID 504364); also: 0% is about no effect
Outline: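 Read-out: total Hoechst intensity of nuclei by fluorescence scanning imager; hits raise the fraction of nuclei with elevated DNA content. Cells received compound for 48 hr at 37 C before a 40 min stain.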

[9] = biological target: Peptidyl-prolyl cis-trans isomerase NIMA-interacting 1 (Homo sapiens) (UniProt Q13526); test: qHTS Validation Assay to Find Inhibitors of Pin1 (AID 504536; active = well fitted inhibition curve with a large enough effect in the polarisation, with a control signal flat, not every such curve was filed as active; the % refers to the polarisation;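 also: 0% = full Pin1 enzyme wells and -100% = no-enzyme wells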)
Peptidyl-prolyl cis-trans isomerase NIMA-interacting 1 (Homo sapiens), sequence (Q13526 whole entry, looked up): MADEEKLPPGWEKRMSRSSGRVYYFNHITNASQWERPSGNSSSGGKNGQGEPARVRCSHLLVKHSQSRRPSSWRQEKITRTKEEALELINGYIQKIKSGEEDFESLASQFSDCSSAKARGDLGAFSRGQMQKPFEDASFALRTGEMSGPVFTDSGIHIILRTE
Outline: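 Fluorescence polarization competition: compounds (titration) displace HiFluor-488-labeled Pin1-1b peptide from Pin1 (0.3 uM final) in pH 7.5 HEPES buffer with DTT, 10 min at room temperature; %Activity normalized to no-enzyme wells, curves fitted.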

[10] = biological target: Phosphoglycerate kinase, glycosomal (Trypanosoma brucei brucei) (UniProt P07378); test: qHTS Validation Assay to Find Inhibitors of Phosphoglycerate Kinase (AID 504547);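 also: control wells lack PGK and mark full inhibition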
Outline: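 Luminescence end-point (Kinase-Glo Plus, 10 min) after a 60 min room-temperature coupled reaction. GAPDH at 100nM final supplies 1,3-BPG to PGK. Buffer: 100mM TEA pH 7.6, 5mM MgCl2, 0.01% Tween-20. Wells lacking PGK served as controls.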

[11] = biological target: phosphoglycerate mutase (Leishmania major) (UniProt Q4Q090); test: qHTS Validation Assay to Find Inhibitors of Phosphoglycerate Mutase (AID 504548);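 also: end-point luminescence from Kinase-GloPlus after the PGAM reaction; series mostly up to about 58 µM; % is scaled to controls: 0 for no effect and ±100 for the full control effect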
Outline: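 L. major PGAM (1.25nM final) was added to substrate buffer and pinned compound, incubated 45 minutes at room temperature, then Kinase-GloPlus added; luminescence read after 10 minutes. Buffer: 100 mM TEA pH 7.6, 5 mM MgCl2, 0.01% Tween-20.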

[12] = biological target: Ubiquitin carboxyl-terminal hydrolase 1 (Homo sapiens) (UniProt O94782); test: Inhibitors of USP1/UAF1: Pilot qHTS (AID 504865);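 also: rhodamine fluorescence freed from ubiquitin-rhodamine substrate followed over time; top concentration of the series differs between compounds; % is scaled to controls: 0 for no effect and ±100 for the full control effect; nearly all actives have a fitted effect of over 35% in size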
Ubiquitin carboxyl-terminal hydrolase 1 (Homo sapiens), sequence (O94782 whole entry, looked up): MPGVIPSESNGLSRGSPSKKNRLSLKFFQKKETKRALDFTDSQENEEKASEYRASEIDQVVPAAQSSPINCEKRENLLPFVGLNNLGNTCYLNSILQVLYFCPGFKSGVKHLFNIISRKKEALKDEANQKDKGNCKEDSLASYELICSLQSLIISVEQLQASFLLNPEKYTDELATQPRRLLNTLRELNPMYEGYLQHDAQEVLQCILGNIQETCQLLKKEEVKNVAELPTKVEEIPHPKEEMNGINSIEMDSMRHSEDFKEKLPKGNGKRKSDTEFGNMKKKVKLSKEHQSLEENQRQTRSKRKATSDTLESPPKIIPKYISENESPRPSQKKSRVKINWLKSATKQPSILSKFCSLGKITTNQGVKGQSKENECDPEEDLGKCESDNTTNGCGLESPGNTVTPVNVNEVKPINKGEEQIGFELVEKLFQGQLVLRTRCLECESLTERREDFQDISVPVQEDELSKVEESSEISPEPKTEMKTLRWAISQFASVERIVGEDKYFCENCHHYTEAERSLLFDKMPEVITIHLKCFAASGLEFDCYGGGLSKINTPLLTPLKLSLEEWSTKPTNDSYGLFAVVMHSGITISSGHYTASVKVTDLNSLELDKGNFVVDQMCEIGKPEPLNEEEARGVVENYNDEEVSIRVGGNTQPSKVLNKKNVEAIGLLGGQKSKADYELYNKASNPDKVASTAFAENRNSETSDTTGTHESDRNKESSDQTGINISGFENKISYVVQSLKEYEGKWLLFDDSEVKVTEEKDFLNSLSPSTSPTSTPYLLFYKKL
Outline: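 1nM USP1/UAF1 + cpd, 15 min RT; start w/ Ub-Rho 150nM final; kinetic FL 480/540 nm, 6 reads q60 s. Buffer 50mM HEPES pH 7.8, 0.5mM EDTA, 1mM TCEP, 0.01% Tween-20, 0.1 mg/ml BSA.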

[13] = qHTS for Inhibitors of ATXN expression: Validation of Cytotoxic Assay (AID 588349); also: % is scaled to controls: 0 for no effect and ±100 for the full control effect
Outline: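 Cytotoxicity counter-screen: HEK293 cells exposed to compound titrations, 72 hr, 37 degrees C. Read-out is intracellular ATP (CellTiter Glo luminescence) as a viability measure.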

[14] = qHTS for Inhibitors of ATXN expression: Validation (AID 588378); also: nearly all actives have a fitted effect of over 75% in size; also: potency is read from the fitted curve at half-maximal effect
Outline: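 Cells: HEK293-ATXN2-FFLuc, phenol-red free DMEM, 2 h attachment. Compound pin-transfer, 24 h, 37 degrees C, 5% CO2. CellTiter-Fluor 30 min, Ex405/Em525; Bright-Glo 5 min, luminescence 2 s exposure.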

[15] = biological target: Thyrotropin-releasing hormone receptor (Homo sapiens) (UniProt P34981); test: qHTS for Small Molecule Agonists and Allosteric Enhancers of Human TRH Receptor: Validation Screen for Agonists (AID 493127;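 active = calcium activation more than 3 SD above the typical response in the agonist read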;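 also: intracellular calcium rise by fluo-8 fluorescence before TRH EC20 addition; 0% is about no effect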); conditions: TRH receptor agonist cell assay; at 2 µM; stronger effect = higher value
Thyrotropin-releasing hormone receptor (Homo sapiens), sequence (P34981 whole entry, looked up): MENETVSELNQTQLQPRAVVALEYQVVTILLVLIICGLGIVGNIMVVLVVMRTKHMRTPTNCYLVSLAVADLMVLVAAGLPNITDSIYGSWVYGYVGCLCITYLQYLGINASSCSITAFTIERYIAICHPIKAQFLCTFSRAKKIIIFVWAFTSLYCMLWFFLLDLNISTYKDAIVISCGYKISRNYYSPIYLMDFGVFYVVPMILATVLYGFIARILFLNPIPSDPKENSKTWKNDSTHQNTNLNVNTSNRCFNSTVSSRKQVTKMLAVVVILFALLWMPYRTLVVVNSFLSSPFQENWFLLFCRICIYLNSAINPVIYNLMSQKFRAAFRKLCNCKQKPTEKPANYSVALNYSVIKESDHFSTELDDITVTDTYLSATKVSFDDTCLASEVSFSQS
Outline: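 Read-out: intracellular calcium release measured kinetically by FDSS (fluo-8, ex 480/em 530 nm), 1 reading/s after a 10-cycle baseline. TRHR cells, 2000/well, cultured 18 h at 33.5C, dye-loaded at room temp. Compound-evoked positive calcium signal flags agonists.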

[16] = biological target: DNA dC->dU-editing enzyme APOBEC-3G (Homo sapiens) (UniProt Q9HC16); test: qHTS for inhibitors of Vif-A3G interactions: Validation (AID 588379); also: 0% is about no effect
DNA dC->dU-editing enzyme APOBEC-3G (Homo sapiens), sequence (Q9HC16 whole entry, looked up): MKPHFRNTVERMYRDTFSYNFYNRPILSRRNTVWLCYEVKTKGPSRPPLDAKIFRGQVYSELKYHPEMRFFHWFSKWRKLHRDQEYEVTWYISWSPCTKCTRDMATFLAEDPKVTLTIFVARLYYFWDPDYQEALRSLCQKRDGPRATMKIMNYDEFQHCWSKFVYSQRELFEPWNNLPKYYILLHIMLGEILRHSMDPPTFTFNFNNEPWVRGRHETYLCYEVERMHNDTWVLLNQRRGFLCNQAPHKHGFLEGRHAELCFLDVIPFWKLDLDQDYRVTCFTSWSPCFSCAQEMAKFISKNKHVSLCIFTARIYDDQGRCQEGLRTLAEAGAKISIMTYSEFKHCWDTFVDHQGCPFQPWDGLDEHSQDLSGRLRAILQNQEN
Outline: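 Yellow fluorescence (Ex 488, Em 500-530) of Vif-coexpressing HeLa A3G-eYFP cells, scanned by Acumen cytometer, reports blocked A3G degradation. Cells plated at 700/well overnight at 37 deg C before compound addition, then a further overnight compound incubation at 37 deg C.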

[17] = biological target: ATP-dependent 6-phosphofructokinase (Trypanosoma brucei brucei) (UniProt O15648); test: qHTS Assay to Find Inhibitors of T. brucei phosphofructokinase: hit validation (AID 492961);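 also: luminescence reports ADP formed as PFK phosphorylates fructose-6-phosphate with ATP; series mostly up to about 51 µM; % is scaled to controls: 0 for no effect and ±100 for the full control effect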
ATP-dependent 6-phosphofructokinase (Trypanosoma brucei brucei), sequence (O15648 whole entry, looked up): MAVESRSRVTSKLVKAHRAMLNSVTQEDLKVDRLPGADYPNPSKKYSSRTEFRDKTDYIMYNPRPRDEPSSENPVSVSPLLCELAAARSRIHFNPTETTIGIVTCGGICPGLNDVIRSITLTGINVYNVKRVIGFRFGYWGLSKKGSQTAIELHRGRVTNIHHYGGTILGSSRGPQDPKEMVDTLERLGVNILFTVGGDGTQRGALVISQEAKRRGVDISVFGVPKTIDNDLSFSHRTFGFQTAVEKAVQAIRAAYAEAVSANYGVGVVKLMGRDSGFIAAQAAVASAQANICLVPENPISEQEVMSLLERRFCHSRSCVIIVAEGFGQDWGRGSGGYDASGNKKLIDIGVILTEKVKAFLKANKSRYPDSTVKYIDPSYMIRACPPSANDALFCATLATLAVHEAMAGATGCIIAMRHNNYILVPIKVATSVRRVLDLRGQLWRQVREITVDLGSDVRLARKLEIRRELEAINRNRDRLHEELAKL
Outline: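 Measures ADP output of PFK (1.25 nM) at 0.1 mM ATP, 0.5 mM F6P, pH 8.0 TEA buffer with 5 mM MgCl2. No-enzyme wells define full inhibition; uninhibited enzyme wells define zero.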

C[N+](C)(C)CCO
inactive: outcome [1] | outcome [2] | Potency [3] | outcome [4] | Potency [5] | Potency [6] | outcome [7] | outcome [8] | outcome [9] | outcome [10] | outcome [11] | Potency [12] | outcome [13] | Potency [14]
-3.89%: viability change [6]

Cn1cnc2c(NCc3ccccc3)nc(NCCO)nc21
8.36%: viability change [6]
inactive: outcome [1] | outcome [2] | Potency [3] | outcome [4] | Potency [5] | activation [15] 0.188% | Potency [6] | outcome [7] | outcome [8] | outcome [9] | outcome [10] | outcome [11] | Potency [12] | outcome [13] | Potency [14] | outcome [16]

CCN(CC)CCNC(=O)c1ccc(NS(C)(=O)=O)cc1
5.75%: viability change [6]
inactive: outcome [1] | outcome [2] | Potency [3] | outcome [4] | Potency [5] | Potency [6] | outcome [9] | outcome [10] | outcome [11] | Potency [12] | outcome [13] | Potency [14]

N[C@@H](Cn1ccc(=O)c(O)c1)C(=O)O
inactive: outcome [1] | outcome [2] | Potency [3] | outcome [4] | Potency [5] | outcome [9] | outcome [10] | outcome [11] | Potency [12] | outcome [13] | Potency [14]

Nc1c2ccccc2nc2ccccc12
inactive: outcome [17] | Potency [12]

Clc1ccc2c(c1)N=C(N1CCNCC1)c1ccccc1N2
1.81%: viability change [6]
inactive: outcome [4] | Potency [5] | Potency [6] | outcome [9] | outcome [10] | outcome [11] | outcome [16]
active: Potency [3] 0.562 µM | Potency [14] 12.6 µM

O=S(=O)(O)c1ccc2nc(-c3ccccc3)[nH]c2c1
inactive: outcome [17] | Potency [12]

O=C1NC(=O)/C(=C/c2ccc3c(c2)OC(F)(F)O3)S1
-9.96%: viability change [6]
inactive: outcome [1] | outcome [2] | Potency [3] | Potency [6] | outcome [9] | outcome [10] | outcome [11] | Potency [12] | outcome [13] | Potency [14]

O=C1NC(c2cccc([N+](=O)[O-])c2)=CCN1c1ccccc1O
inactive: outcome [1] | outcome [2] | Potency [3] | outcome [4] | Potency [5] | activation [15] 1.25% | Potency [6] | outcome [7] | outcome [8] | outcome [9] | outcome [10] | outcome [11] | Potency [12] | outcome [13] | Potency [14] | outcome [16]
-1.13%: viability change [6]

NC(N)=NCCCCN=C(N)N
2.98%: viability change [6]
inactive: outcome [1] | outcome [2] | Potency [3] | outcome [4] | Potency [5] | activation [15] 0.938% | Potency [6] | outcome [7] | outcome [8] | outcome [9] | outcome [10] | outcome [11] | Potency [12] | outcome [13] | Potency [14] | outcome [16]

Nc1ncnc2nc[nH]c12
inactive: outcome [17] | Potency [12]

Cc1nn(-c2ccccc2)c(C)c1/C=N/N1CCN(Cc2ccccc2)CC1
inactive: outcome [1] | outcome [2] | Potency [3] | outcome [4] | Potency [6] | outcome [9] | outcome [10] | outcome [11] | outcome [13] | Potency [14]
-3.49%: viability change [6]

Brc1ccc([C@H]2CN3CCSC3=N2)cc1
-0.405%: viability change [6]
inactive: outcome [1] | outcome [2] | Potency [3] | outcome [4] | Potency [5] | activation [15] -2.94% | Potency [6] | outcome [7] | outcome [8] | outcome [10] | outcome [11] | Potency [12] | outcome [13] | Potency [14]
